Experimental data reported in PubChem BioAssay (NCI).
The panel holds about 83,000 compounds, 20% with a hit somewhere; the sample as a whole holds those more often.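 Each cell line was grown in a 96-well plate and treated with one concentration of compound for 48 hours. Values below 10 were considered active.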 Active and inactive are the calls of the source. Where a SMILES comes first, the peptide text is derived from it. Bridges are numbered along the chain shown (N, C = ends). [ ]: non-standard residue; d: D form. The star is where a group is joined. ξ: configuration not given here. ξNMePhe(4-NMe2) = CNC(Cc1ccc(N(C)C)cc1)C(=O)O; Picolinoyl(3-OH) = O=C(c1ncccc1O)*; ξPip(4-oxo) = O=C1CCNC(C(=O)O)C1; Phg = N[CH](C(=O)O)c1ccccc1; Abu = CC[CH](N)C(=O)O

Each compound was assayed on MALME-3M melanoma (assay: NCI-60 one-dose screen, 48 h (100 = growth as untreated, 0 = no growth, -100 = all killed)). Conditions: 10 µM.

| SMILES | growth |
| --- | --- |
| N#CC1(Nc2ccc3c4c(cccc24)CC3)CCCCC1 | 93.1% (inactive) |
| CCCC1(c2ccccc2)NC(=O)NC1=O (stereo not drawn) | 121% (inactive) |
| O=C(NN=C1CCCCC1)C(=O)NN=C1CCCCC1 | 127% (inactive) |
| CC1CCCC(CC(N)=O)CC1 (stereo not drawn) | 107% (inactive) |
| CC(=O)OC(OC(C)=O)C1CCCO1 (stereo not drawn) | 112% (inactive) |
| CCOc1ccc(/C=N/N=C(N)N)cc1OCC | 113% (inactive) |
| COc1ccc2c(NCCCCCCCCNc3c4ccccc4nc4cc(OC)ccc34)c3ccccc3nc2c1 | -98.1% (active) |
| Nc1ncnc2[nH]ncc12 | 21.3% (inactive) |
| Cc1ccc(C(=O)c2ccccc2)c(C)c1 | 120% (inactive) |
| O=C(c1ccc(Cl)cc1)c1ccccc1Cl | 103% (inactive) |
| COc1cc2c(cc1O)CC[C@@H]1C2CC[C@@]2(C)C1CC[C@@H]2O (stereo partly drawn) | 48.1% (inactive) |
| CC(=O)OCC1=CC2OC(=O)C3=COC(OC4OC(CO)C(O)C(O)C4O)C1C32 (stereo not drawn) | 96.5% (inactive) |
| CC1(C)N=C(N)N=C(N)N1c1cccc(Br)c1 | 68.9% (inactive) |
| C/C(=C\c1ccc([N+](=O)[O-])cc1)C(=O)O | 108% (inactive) |
| Oc1ccccc1-c1nnco1 | 96.2% (inactive) |
| CO[C@H]1C[C@@H]2CC[C@@H](C)[C@@](O)(O2)C(=O)C(=O)N2CCCC[C@H]2C(=O)O[C@H]([C@H](C)C[C@@H]2CC[C@@H](O)[C@H](OC)C2)CC(=O)[C@H](C)C=C(C)[C@@H](O)[C@@H](OC)C(=O)[C@H](C)C[C@H](C)/C=C/C=C/C=C1C | 35.9% (inactive) |
| Cc1cccc(C(=O)N(C(C)C)C(C)C)c1 | 95.5% (inactive) |
| CC1(C)/C(=C\CO)C2CCC1C2 (stereo not drawn) | 103% (inactive) |
| CN(C)c1ccc(S(=O)(=O)O)cc1 | 103% (inactive) |
| O=[N+]([O-])c1ccc(/C=C/C=C/c2ccccc2)c(Cl)c1 | 116% (inactive) |

| SMILES | growth |
| --- | --- |
| N#CSc1cc(S(N)(=O)=O)ccc1N | 110% (inactive) |
| CCC1NC(=O)C(NC(=O)c2ncccc2O)C(C)OC(=O)C(c2ccccc2)NC(=O)C2CC(=O)CCN2C(=O)C(Cc2ccc(N(C)C)cc2)N(C)C(=O)C2CCCN2C1=O (stereo not drawn) (tested in a mixture with another compound) ({Picolinoyl(3-OH)}-T[Abu]P[ξNMePhe(4-NMe2)][ξPip(4-oxo)][Phg]; ester 1-C; configuration not given here) | 55.4% (inactive) |
| C=CCNc1ccccc1 | 124% (inactive) |
| CCOC(=O)C(CCC(C)C)C(=O)OCC | 108% (inactive) |
| COc1cccc(Sc2ccc([N+](=O)[O-])c3no[n+]([O-])c23)c1 | 27.7% (inactive) |
| CC1CC(O)CC(C)(C)C1 (stereo not drawn) | 97.4% (inactive) |
| Oc1ccccc1O | 138% (inactive) |
| Clc1ccc(-c2n[nH]c3c2Cc2ccccc2-3)cc1Cl | 102% (inactive) |
| CC1OC(Oc2c(-c3ccc(O)c(O)c3)oc3cc(O)cc(O)c3c2=O)C(O)C(O)C1O (stereo not drawn) | 110% (inactive) |
| O=c1[nH]nc(SC2CCCCC2)c(=O)[nH]1 | 95.7% (inactive) |
| CC(C)C1CCCCC1O (stereo not drawn) | 117% (inactive) |
| CCC(C#N)(CC)c1ccccc1 | 121% (inactive) |
| CC(=O)c1ccc(C(C)(C)C)cc1 | 102% (inactive) |
| CC(C)OC(=O)c1cc(NC(=S)OC(C)C)ccc1Cl | 67.6% (inactive) |
| Cc1cc2ccccc2c(O)c1C#N | 126% (inactive) |
| OCCN1CCOCC1 | 114% (inactive) |
| CC(=O)Oc1ccc(Br)cc1C(=O)O | 98.2% (inactive) |
| C#CCSc1nnnn1-c1ccc(Br)c(C)c1 | 112% (inactive) |
| c1ccc2c(c1)Sc1ccccc1S2 | 101% (inactive) |

These compounds were tested on MDA-MB-231 breast in the same assay as above. Conditions: 10 µM.

| SMILES | growth |
| --- | --- |
| N#CC1(Nc2ccc3c4c(cccc24)CC3)CCCCC1 | 99.8% (inactive) |
| CCCC1(c2ccccc2)NC(=O)NC1=O (stereo not drawn) | 95.2% (inactive) |
| O=C(NN=C1CCCCC1)C(=O)NN=C1CCCCC1 | 113% (inactive) |
| CC1CCCC(CC(N)=O)CC1 (stereo not drawn) | 103% (inactive) |
| CC(=O)OC(OC(C)=O)C1CCCO1 (stereo not drawn) | 91.8% (inactive) |
| CCOc1ccc(/C=N/N=C(N)N)cc1OCC | 108% (inactive) |
| COc1ccc2c(NCCCCCCCCNc3c4ccccc4nc4cc(OC)ccc34)c3ccccc3nc2c1 | -89.5% (active) |
| Nc1ncnc2[nH]ncc12 | 5.28% (active) |
| Cc1ccc(C(=O)c2ccccc2)c(C)c1 | 97.8% (inactive) |
| O=C(c1ccc(Cl)cc1)c1ccccc1Cl | 101% (inactive) |
| COc1cc2c(cc1O)CC[C@@H]1C2CC[C@@]2(C)C1CC[C@@H]2O (stereo partly drawn) | 26.7% (inactive) |
| CC(=O)OCC1=CC2OC(=O)C3=COC(OC4OC(CO)C(O)C(O)C4O)C1C32 (stereo not drawn) | 113% (inactive) |
| CC1(C)N=C(N)N=C(N)N1c1cccc(Br)c1 | 77.6% (inactive) |
| C/C(=C\c1ccc([N+](=O)[O-])cc1)C(=O)O | 102% (inactive) |
| Oc1ccccc1-c1nnco1 | 84.4% (inactive) |
| CO[C@H]1C[C@@H]2CC[C@@H](C)[C@@](O)(O2)C(=O)C(=O)N2CCCC[C@H]2C(=O)O[C@H]([C@H](C)C[C@@H]2CC[C@@H](O)[C@H](OC)C2)CC(=O)[C@H](C)C=C(C)[C@@H](O)[C@@H](OC)C(=O)[C@H](C)C[C@H](C)/C=C/C=C/C=C1C | 75.9% (inactive) |
| Cc1cccc(C(=O)N(C(C)C)C(C)C)c1 | 109% (inactive) |
| CC1(C)/C(=C\CO)C2CCC1C2 (stereo not drawn) | 112% (inactive) |
| CN(C)c1ccc(S(=O)(=O)O)cc1 | 105% (inactive) |
| O=[N+]([O-])c1ccc(/C=C/C=C/c2ccccc2)c(Cl)c1 | 89.6% (inactive) |

| SMILES | growth |
| --- | --- |
| N#CSc1cc(S(N)(=O)=O)ccc1N | 108% (inactive) |
| CCC1NC(=O)C(NC(=O)c2ncccc2O)C(C)OC(=O)C(c2ccccc2)NC(=O)C2CC(=O)CCN2C(=O)C(Cc2ccc(N(C)C)cc2)N(C)C(=O)C2CCCN2C1=O (stereo not drawn) (tested in a mixture with another compound) ({Picolinoyl(3-OH)}-T[Abu]P[ξNMePhe(4-NMe2)][ξPip(4-oxo)][Phg]; ester 1-C; configuration not given here) | 58.6% (inactive) |
| C=CCNc1ccccc1 | 86.7% (inactive) |
| CCOC(=O)C(CCC(C)C)C(=O)OCC | 109% (inactive) |
| COc1cccc(Sc2ccc([N+](=O)[O-])c3no[n+]([O-])c23)c1 | 74.2% (inactive) |
| CC1CC(O)CC(C)(C)C1 (stereo not drawn) | 105% (inactive) |
| Oc1ccccc1O | 63.9% (inactive) |
| Clc1ccc(-c2n[nH]c3c2Cc2ccccc2-3)cc1Cl | 98% (inactive) |
| CC1OC(Oc2c(-c3ccc(O)c(O)c3)oc3cc(O)cc(O)c3c2=O)C(O)C(O)C1O (stereo not drawn) | 107% (inactive) |
| O=c1[nH]nc(SC2CCCCC2)c(=O)[nH]1 | 102% (inactive) |
| CC(C)C1CCCCC1O (stereo not drawn) | 99.4% (inactive) |
| CCC(C#N)(CC)c1ccccc1 | 97.4% (inactive) |
| CC(=O)c1ccc(C(C)(C)C)cc1 | 107% (inactive) |
| CC(C)OC(=O)c1cc(NC(=S)OC(C)C)ccc1Cl | 72.7% (inactive) |
| Cc1cc2ccccc2c(O)c1C#N | 98.9% (inactive) |
| OCCN1CCOCC1 | 113% (inactive) |
| CC(=O)Oc1ccc(Br)cc1C(=O)O | 118% (inactive) |
| C#CCSc1nnnn1-c1ccc(Br)c(C)c1 | 98.4% (inactive) |
| c1ccc2c(c1)Sc1ccccc1S2 | 94.1% (inactive) |
